{"source": "PubChem BioAssay AID1159580", "about": "(chemical genetic matrix, 2015)", "experiment": "chemical genetic growth profiling, strain panel (AID 1159580);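 further: tested at 20 µM; growth read once vehicle control cultures reached saturation at 30 °C; 1 = growth at the plate median or of vehicle wells; lower values mean less growth of the strain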", "conditions": "S. cerevisiae deletion strains, growth OD", "key": {"[1]": {"conditions": "locus YHR030C, strain SLT2, active compounds read low"}}, "note": "The campaign covered roughly 5,500 compounds. About 2,000 (36%) were called active. Not shown: some 18% with an inconclusive outcome. This is one part of the list. A number with no mark means an inactive call. No stated cut-off is given here; in the data, active means normalized growth mostly below about 0.91 (no sharp cut-off); inconclusive means no clear call, values can overlap the other calls; inactive means mostly above about 0.92."}
{"compound": "Cc1onc(-c2ccccc2)c1-c1nc(CSc2ccc(C(F)(F)F)cn2)no1", "values": [{"measurement": "normalized growth", "setting": "locus YAL013W, strain DEP1, active compounds read low", "result": 1.03}, {"measurement": "normalized growth", "setting": "locus YBR229C, strain ROT2, active compounds read low", "result": 0.973}, {"measurement": "normalized growth", "setting": "locus YCL061C, strain MRC1, active compounds read low", "result": 0.991}, {"measurement": "normalized growth", "setting": "locus YDL101C, strain DUN1, active compounds read low", "result": 0.968}, {"measurement": "normalized growth", "setting": "locus YDR150W, strain NUM1, active compounds read low", "result": 1.02}, {"measurement": "normalized growth", "setting": "locus YEL061C, strain CIN8, active compounds read low", "result": 0.975}, {"measurement": "normalized growth", "setting": "locus YGR078C, strain PAC10, active compounds read low", "result": 1}, {"measurement": "normalized growth", "setting": "[1]", "result": 0.818}, {"measurement": "normalized growth", "setting": "locus YHR087W, strain rtc3, active compounds read low", "result": 0.984}, {"measurement": "normalized growth", "setting": "locus YJL187C, strain SWE1, active compounds read low", "result": 0.977}, {"measurement": "normalized growth", "setting": "locus YJR043C, strain POL32, active compounds read low", "result": 0.957}, {"measurement": "normalized growth", "setting": "locus YJR075W, strain HOC1, active compounds read low", "result": 0.995}, {"measurement": "normalized growth", "setting": "locus YLR039C, strain RIC1, active compounds read low", "result": 0.947}, {"measurement": "normalized growth", "setting": "locus YLR058C, strain SHM2 (second series), active compounds read low", "result": 0.957}, {"measurement": "normalized growth", "setting": "locus YLR085C, strain ARP6, active compounds read low", "result": 1.06}, {"measurement": "normalized growth", "setting": "locus YLR262C, strain YPT6, active compounds read low", "result": 0.93}, {"measurement": "normalized growth", "setting": "locus YML094W, strain GIM5, active compounds read low", "result": 1.02}, {"measurement": "normalized growth", "setting": "locus YMR219W, strain ESC1, active compounds read low", "result": 0.975}, {"measurement": "normalized growth", "setting": "locus YMR263W, strain SAP30, active compounds read low", "result": 0.971}, {"measurement": "normalized growth", "setting": "locus YMR307W, strain GAS1, active compounds read low", "result": 1.02}, {"measurement": "normalized growth", "setting": "locus YNL153C, strain GIM3, active compounds read low", "result": 1.02}, {"measurement": "normalized growth", "setting": "locus YNL298W, strain CLA4 (second series), active compounds read low", "result": 1.02}, {"measurement": "normalized growth", "setting": "locus YNL322C, strain KRE1, active compounds read low", "result": 0.964}, {"measurement": "normalized growth", "setting": "locus YNR030W, strain Alg12, active compounds read low", "result": 1.01}, {"measurement": "normalized growth", "setting": "locus YOL006C, strain TOP1, active compounds read low", "result": 0.946}, {"measurement": "normalized growth", "setting": "locus YPL055C, strain LGE1, active compounds read low", "result": 1.06}, {"measurement": "normalized growth", "setting": "locus YPL241C, strain CIN2, active compounds read low", "result": 0.93}, {"measurement": "normalized growth", "setting": "locus YPR135W, strain CTF4, active compounds read low", "result": 1.33}]}
{"compound": "Cc1onc(-c2ccccc2)c1C(=O)Sc1ccc(C(F)(F)F)cn1", "values": [{"measurement": "normalized growth", "setting": "locus YAR019C, strain CDC15, active compounds read low", "result": 0.941}, {"measurement": "normalized growth", "setting": "locus YBL105C, strain PKC1, active compounds read low", "result": 0.961}, {"measurement": "normalized growth", "setting": "locus YBR135W, strain CKS1, active compounds read low", "result": 0.965}, {"measurement": "normalized growth", "setting": "locus YBR136W, strain MEC1, active compounds read low", "result": 0.955}, {"measurement": "normalized growth", "setting": "locus YBR160W, strain CDC28, active compounds read low", "result": 0.967}, {"measurement": "normalized growth", "setting": "locus YDL017W, strain CDC7, active compounds read low", "result": 0.967}, {"measurement": "normalized growth", "setting": "locus YDL028C, strain MPS1, active compounds read low", "result": 0.958}, {"measurement": "normalized growth", "setting": "locus YDL108W, strain KIN28, active compounds read low", "result": 0.974}, {"measurement": "normalized growth", "setting": "locus YDL132W, strain cdc53, active compounds read low", "result": 0.951}, {"measurement": "normalized growth", "setting": "locus YDL214C, strain PRR2, active compounds read low", "result": "0.217 (active)"}, {"measurement": "normalized growth", "setting": "locus YDR052C, strain DBF4, active compounds read low", "result": 0.977}, {"measurement": "normalized growth", "setting": "locus YDR054C, strain cdc34, active compounds read low", "result": 0.937}, {"measurement": "normalized growth", "setting": "locus YDR226W, strain ADK1, active compounds read low", "result": 0.963}, {"measurement": "normalized growth", "setting": "locus YDR477W, strain SNF1, active compounds read low", "result": "0.187 (active)"}, {"measurement": "normalized growth", "setting": "locus YER123W, strain YCK3, active compounds read low", "result": "0.465 (active)"}, {"measurement": "normalized growth", "setting": "locus YER133W, strain GLC7, active compounds read low", "result": "0.249 (active)"}, {"measurement": "normalized growth", "setting": "locus YFL009W, strain cdc4, active compounds read low", "result": 0.951}, {"measurement": "normalized growth", "setting": "locus YFL029C, strain CAK1, active compounds read low", "result": 0.949}, {"measurement": "normalized growth", "setting": "locus YFR003C, strain YPI1, active compounds read low", "result": 0.971}, {"measurement": "normalized growth", "setting": "locus YFR019W, strain FAB1, active compounds read low", "result": "0.739 (active)"}, {"measurement": "normalized growth", "setting": "locus YFR028C, strain CDC14, active compounds read low", "result": 0.968}, {"measurement": "normalized growth", "setting": "locus YGR040W, strain KSS1, active compounds read low", "result": "0.227 (active)"}, {"measurement": "normalized growth", "setting": "locus YGR052W, strain FMP48, active compounds read low", "result": "0.242 (active)"}, {"measurement": "normalized growth", "setting": "locus YGR092W, strain DBF2, active compounds read low", "result": 0.799}, {"measurement": "normalized growth", "setting": "[1]", "result": "0.317 (active)"}, {"measurement": "normalized growth", "setting": "locus YHR079C, strain IRE1, active compounds read low", "result": 0.712}, {"measurement": "normalized growth", "setting": "locus YHR082C, strain KSP1, active compounds read low", "result": "0.256 (active)"}, {"measurement": "normalized growth", "setting": "locus YHR205W, strain SCH9, active compounds read low", "result": "0.343 (active)"}, {"measurement": "normalized growth", "setting": "locus YIL147C, strain SLN1, active compounds read low", "result": 0.955}, {"measurement": "normalized growth", "setting": "locus YJL095W, strain BCK1, active compounds read low", "result": "0.424 (active)"}, {"measurement": "normalized growth", "setting": "locus YJR016C, strain ILV3, active compounds read low", "result": 0.973}, {"measurement": "normalized growth", "setting": "locus YJR066W, strain TOR1 (second series), active compounds read low", "result": "0.343 (active)"}, {"measurement": "normalized growth", "setting": "locus YJR066W, strain TOR1, active compounds read low", "result": "0.283 (active)"}, {"measurement": "normalized growth", "setting": "locus YKL048C, strain ELM1, active compounds read low", "result": 0.933}, {"measurement": "normalized growth", "setting": "locus YKL101W, strain HSL1, active compounds read low", "result": 0.817}, {"measurement": "normalized growth", "setting": "locus YKL193C, strain SDS22, active compounds read low", "result": 0.952}, {"measurement": "normalized growth", "setting": "locus YKL203C, strain TOR2, active compounds read low", "result": "0.53 (active)"}, {"measurement": "normalized growth", "setting": "locus YLR113W, strain HOG1, active compounds read low", "result": "0.184 (active)"}, {"measurement": "normalized growth", "setting": "locus YLR133W, strain CKI1, active compounds read low", "result": 0.749}, {"measurement": "normalized growth", "setting": "locus YML070W, strain DAK1, active compounds read low", "result": "0.587 (active)"}, {"measurement": "normalized growth", "setting": "locus YMR001C, strain CDC5, active compounds read low", "result": 0.952}, {"measurement": "normalized growth", "setting": "locus YMR205C, strain PFK2 (second series), active compounds read low", "result": 0.882}, {"measurement": "normalized growth", "setting": "locus YMR277W, strain FCP1, active compounds read low", "result": 0.943}, {"measurement": "normalized growth", "setting": "locus YNL006W, strain LST8, active compounds read low", "result": 0.979}, {"measurement": "normalized growth", "setting": "locus YNL020C, strain ARK1, active compounds read low", "result": 0.874}, {"measurement": "normalized growth", "setting": "locus YNL161W, strain CBK1, active compounds read low", "result": 0.951}, {"measurement": "normalized growth", "setting": "locus YNL183C, strain NPR1, active compounds read low", "result": "0.106 (active)"}, {"measurement": "normalized growth", "setting": "locus YNL207W, strain RIO2, active compounds read low", "result": 0.961}, {"measurement": "normalized growth", "setting": "locus YNL222W, strain SSU72, active compounds read low", "result": 0.918}, {"measurement": "normalized growth", "setting": "locus YNL307C, strain MCK1 (second series), active compounds read low", "result": 0.683}, {"measurement": "normalized growth", "setting": "locus YOL078W, strain AVO1, active compounds read low", "result": 0.948}, {"measurement": "normalized growth", "setting": "locus YOL136C, strain PFK27, active compounds read low", "result": "0.583 (active)"}, {"measurement": "normalized growth", "setting": "locus YOR061W, strain CKA2, active compounds read low", "result": 0.765}, {"measurement": "normalized growth", "setting": "locus YOR119C, strain RIO1, active compounds read low", "result": "0.471 (active)"}, {"measurement": "normalized growth", "setting": "locus YOR231W, strain MKK1, active compounds read low", "result": 0.732}, {"measurement": "normalized growth", "setting": "locus YOR329C, strain SCD5, active compounds read low", "result": 0.96}, {"measurement": "normalized growth", "setting": "locus YPL153C, strain RAD53, active compounds read low", "result": 0.661}, {"measurement": "normalized growth", "setting": "locus YPL209C, strain IPL1, active compounds read low", "result": 0.961}, {"measurement": "normalized growth", "setting": "locus YPL256C, strain CLN2, active compounds read low", "result": "0.209 (active)"}, {"measurement": "normalized growth", "setting": "locus YPR025C, strain CCL1, active compounds read low", "result": 0.954}, {"measurement": "normalized growth", "setting": "locus YPR106W, strain ISR1, active compounds read low", "result": 0.939}, {"measurement": "normalized growth", "setting": "locus YPR111W, strain DBF20, active compounds read low", "result": 0.946}, {"measurement": "normalized growth", "setting": "strain NNK1, active compounds read low", "result": 0.963}, {"measurement": "normalized growth", "setting": "strain TSCII, active compounds read low", "result": 0.937}]}
